Results: the supplement of paper PMC12645437, “Orthogonal IMiD-Degron Pairs Induce Selective Protein Degradation in Cells” (ACS Chemical Biology, 2025)
Whole data set: some 8,300 sequences, median “log2 fold change of degron read counts, EGFP-low vs EGFP+ sorted cells (limma voom), compound-induced degradation” near -1.1, cut for the highest 2% near 3.2. Many of the other results were omitted from the sample, so the highest values are more common in it than they were.

T1: CRBN, Q96SW2
T1 chain: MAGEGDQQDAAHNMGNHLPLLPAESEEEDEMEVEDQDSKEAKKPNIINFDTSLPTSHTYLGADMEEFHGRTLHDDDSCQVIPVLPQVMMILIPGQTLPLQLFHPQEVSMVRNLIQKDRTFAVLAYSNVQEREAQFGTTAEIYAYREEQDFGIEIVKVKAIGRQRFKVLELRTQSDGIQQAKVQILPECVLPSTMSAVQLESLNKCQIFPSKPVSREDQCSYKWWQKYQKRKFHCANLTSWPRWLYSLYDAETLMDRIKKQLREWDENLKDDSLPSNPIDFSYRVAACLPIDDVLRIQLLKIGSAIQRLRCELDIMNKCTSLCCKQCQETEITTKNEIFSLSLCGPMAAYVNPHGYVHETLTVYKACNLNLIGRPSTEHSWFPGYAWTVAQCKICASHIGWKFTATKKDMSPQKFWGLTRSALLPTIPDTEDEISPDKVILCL


Biological target: T1, CRBN, Q96SW2
Test: log2 fold change of degron read counts, EGFP-low vs EGFP+ sorted cells (limma voom), compound-induced degradation; higher = more compound-induced degradation of the degron-EGFP fusion; degrons are variants of IKZF1/3 zinc finger 2; compound dose not given here
Settings: Jurkat, 18 h
[1] = compound: compound 19 (5-tert-butyl-thalidomide)
[2] = compound: compound 22 (5-morpholino-thalidomide)
[3] = compound: compound 33 (diphenyl IMiD analogue)
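Further: pooled lentiviral library of zinc finger degron-EGFP fusions in mCherry-positive Jurkat cells, FACS-sorted after compound exposure, with degron abundance counted by next-generation sequencing.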

Sequence	log2 fold change of degron read counts [1]	log2 fold change of degron read counts [2]	log2 fold change of degron read counts [3]	log2 fold change of degron read counts (compound: thalidomide)
FICNQCGHNFTQKGNLLRHIKL [46F_47I_49N_50Q_52G_53H_54N_55F_67L_, Q9UKT9]	-2.7	-3.24	-2.97	-2.3
FICNQCGHQFTQKGNLLRHIKL [46F_47I_49N_50Q_52G_53H_54Q_55F_67L_, Q9UKT9]	-3.84	-3.33	-2.9	-3.11
FNCEICGAFFTQKGNLLRHIKL [46F_47N_49E_50I_52G_53A_54F_55F_67L_, Q9UKT9]	0.798	-1.38	-0.734	-1.26
FACNICGAGFTQKGNLLRHIKL [46F_47A_49N_50I_52G_53A_54G_55F_67L_, Q9UKT9]	1.91	0.962	-0.444	-0.984
FWCEICGRHFTQKGNLLRHIKL [46F_47W_49E_50I_52G_53R_54H_55F_67L_, Q9UKT9]	0.466	0.665	0.0348	-0.898
FNCPICGRMFTQKGNLLRHIKL [46F_47N_49P_50I_52G_53R_54M_55F_67L_, Q9UKT9]	-0.587	-0.626	-0.159	-0.181
FGCNQCGHNFTQKGNLLRHIKL [46F_47G_49N_50Q_52G_53H_54N_55F_67L_, Q9UKT9]	-2.02	-2.05	-2.04	-1.85
LLCPICGFHCTQKGNLLRHIKL [46L_47L_49P_50I_52G_53F_54H_55C_67L_, Q9UKT9]	-0.42	0.0892	1.25	1.51
